Screening results: PubChem BioAssay, several laboratories
Shown are actives, neighbours in structure and some others; about 3.9% of the full set was active somewhere.
Cardio protect – protects H9c2 cardiomyocytes from peroxide injury. protection from H2O2 cell death, % at 20 µM. H2O2 injury protection, ATPLite, 2 h. AID 588492. 0.63% of 360,000 active;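 active means compounds giving at least 50% protection of heart cells from peroxide-induced death in the single-dose screen, raw or plate-pattern-corrected value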;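 further: 0% = DMSO wells with peroxide and 100% = DMSO wells without peroxide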
NTR1 ag – agonists of human neurotensin receptor NTR1 | 0.17% of 330,000 active | activation, % at 20 µM | AID 493036 | NTR1-U2OS beta-arrestin-GFP spot imaging, agonist mode;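 active means activation at or above 40% of the spot to cytoplasm intensity ratio, with at least 20 cells analyzed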;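 further: 0% = DMSO without peptide and 100% = 100 nM NTR1 peptide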
Target sequence (P30989 whole entry, looked up): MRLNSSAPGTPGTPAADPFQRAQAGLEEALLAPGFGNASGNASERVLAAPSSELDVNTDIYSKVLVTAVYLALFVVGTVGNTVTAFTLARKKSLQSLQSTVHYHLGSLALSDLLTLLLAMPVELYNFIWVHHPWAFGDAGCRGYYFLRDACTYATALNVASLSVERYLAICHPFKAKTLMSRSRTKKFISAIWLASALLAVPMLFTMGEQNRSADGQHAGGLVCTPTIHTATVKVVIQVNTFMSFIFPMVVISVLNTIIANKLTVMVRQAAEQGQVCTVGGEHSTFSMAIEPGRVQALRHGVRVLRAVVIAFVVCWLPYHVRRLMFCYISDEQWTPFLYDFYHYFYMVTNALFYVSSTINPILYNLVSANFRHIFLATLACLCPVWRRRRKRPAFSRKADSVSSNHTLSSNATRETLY
ALR inh – inhibitors of human sulfhydryl oxidase ALR; P55789; purified ALR, DTT oxidation, H2O2 HRP-luminol luminescence; inhibition, % (test concentration not listed); 3.8% of 290,000 active; AID 485317;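 active means mean replicate inhibition above about 79%, with every replicate also reaching it, limit read from the data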
SUMO HTRF inh – inhibitors of human SUMOylation (UBC9) | HTRF SUMOylation assay, SAE1/SAE2 + UBC9, in vitro | P63279 | inhibition, % at 35 µM | AID 2006 | 0.36% of 290,000 active; in the data active means inhibition above about 50%, passing the limit was not always enough
Target sequence (P63279 whole entry, looked up): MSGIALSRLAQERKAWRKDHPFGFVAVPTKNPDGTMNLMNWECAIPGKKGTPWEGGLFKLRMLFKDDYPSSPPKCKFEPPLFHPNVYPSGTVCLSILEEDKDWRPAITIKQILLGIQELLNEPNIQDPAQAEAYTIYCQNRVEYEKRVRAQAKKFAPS
An asterisk follows results filed as active.

Results for CC(=O)c1ccc(N2CCN(Cc3nc4ccccc4[nH]3)CC2)cc1 ?
Cardio protect: 4; NTR1 ag: 1; SUMO HTRF inh: -1

How did COc1ccc2c(CN3CCN(c4ccc(Cl)c(Cl)c4)CC3)cc(=O)oc2c1 do in these assays?
Cardio protect: -4

Results for CC(=O)N1CCN(c2ccc(NCc3ccc(C)s3)cc2)CC1 ?
Cardio protect: -4; NTR1 ag: 0; ALR inh: 99*; SUMO HTRF inh: 0

How did O=S1(=O)C=C(Sc2nnc(-c3ccccc3)o2)c2ccccc21 do in these assays?
Cardio protect: -22; NTR1 ag: -1; ALR inh: 78*; SUMO HTRF inh: 10

What do the screens show for `CC(=O)Nc1ccc(S(=O)(=O)NNC(=O)COc2ccc(C(C)(C)C)cc2)cc1`?
Cardio protect: -8; NTR1 ag: 1; ALR inh: 97*; SUMO HTRF inh: 4

How did Cc1ccccc1C(=O)N1CCN(c2ccc([N+](=O)[O-])c(NCc3cccnc3)c2)CC1 do in these assays?
Cardio protect: 22; NTR1 ag: -1; ALR inh: -5; SUMO HTRF inh: 7

What do the screens show for `N=C1/C(=C/c2ccc(OC(=O)c3ccco3)cc2)C(=O)N=C2SC=CN12`?
Cardio protect: -7; NTR1 ag: 0; ALR inh: 98*; SUMO HTRF inh: 9

Results for CC12CCC(C(=O)N/N=C/c3ccc(O)cc3)(OC1=O)C2(C)C (stereo not given) ?
Cardio protect: 3; NTR1 ag: 0; ALR inh: 99*; SUMO HTRF inh: 7

What do the screens show for `CC(C)CN(C(=O)COC(=O)CNC(=O)c1ccc(Cl)cc1)C1CCS(=O)(=O)C1` (stereo not given)?
Cardio protect: -1; NTR1 ag: -1; ALR inh: -3; SUMO HTRF inh: -9

How did COc1ccc(NC(=O)CSCC(=O)NCc2ccco2)cc1 do in these assays?
Cardio protect: 2; NTR1 ag: 1; ALR inh: 55

What do the screens show for `Cc1ccc(NS(=O)(=O)c2ccc(C(=O)NNC(=O)c3ccccc3O)cc2)cc1`?
Cardio protect: 64*; NTR1 ag: 4; ALR inh: 18

How did Cc1cc(C)n(-c2ccc(C(=O)Nc3nc4ccccc4s3)cc2)n1 do in these assays?
Cardio protect: -17; NTR1 ag: 1; ALR inh: -4; SUMO HTRF inh: 29

What do the screens show for `Cc1ccc(-c2nc3ncccn3c2Nc2ccc3c(c2)OCO3)o1`?
Cardio protect: 7; NTR1 ag: 1; ALR inh: 99*; SUMO HTRF inh: 32

Results for O=C(Nc1ccc(Cl)cc1)C1CCCN(S(=O)(=O)c2cnc[nH]2)C1 (stereo not given) ?
Cardio protect: -2; NTR1 ag: 2; ALR inh: 96*; SUMO HTRF inh: 11

What do the screens show for `Cc1ccc(SCc2[nH]nc3c2C2(C(=O)N(C)c4ccccc42)C(C#N)=C(N)O3)cc1` (stereo not given)?
Cardio protect: -9; NTR1 ag: 3; ALR inh: 1; SUMO HTRF inh: -5

Results for Cc1ccc(C)c(N(C(=O)CNC(=O)c2ccco2)C(C(=O)NC2CCCCC2)c2ccncc2)c1 (stereo not given) ?
Cardio protect: -1; NTR1 ag: -2; ALR inh: 11; SUMO HTRF inh: -6

Results for c1ccc(-c2nc3ccccn3c2NCc2ccc3c(c2)OCO3)cc1 ?
Cardio protect: 4; NTR1 ag: -2; ALR inh: 81*; SUMO HTRF inh: 26

What do the screens show for `CCCCN(C(=O)CSc1nc2ccccc2s1)c1c(N)n(CCCC)c(=O)[nH]c1=O`?
Cardio protect: -2; NTR1 ag: 1; ALR inh: 99*

What do the screens show for `CC(=O)N/C(=N\c1nc(C)cc(C)n1)Nc1ccc(Cl)cc1Cl`?
Cardio protect: 2; NTR1 ag: 0; ALR inh: -3; SUMO HTRF inh: 1

What do the screens show for `COc1ccc(/C=C(/C(=O)c2ccc(Cl)cc2Cl)n2cncn2)cc1`?
Cardio protect: 1; NTR1 ag: 1; ALR inh: 95*; SUMO HTRF inh: 21

Results for Cc1oc(-c2ccccc2F)nc1CS(=O)(=O)CC(=O)NCCCN1CCN(C)CC1 ?
Cardio protect: 4; NTR1 ag: 0; ALR inh: -1; SUMO HTRF inh: 9

How did Cc1ccc(-n2nnnc2SCC(=O)NNC(=O)c2ccc([N+](=O)[O-])cc2)cc1 do in these assays?
Cardio protect: -8; NTR1 ag: -2; ALR inh: -3; SUMO HTRF inh: 27

What do the screens show for `O=S(=O)(NCCc1ccc(Cl)cc1)c1cccc2cccnc12`?
Cardio protect: -1; NTR1 ag: 2; ALR inh: 1; SUMO HTRF inh: 4

What do the screens show for `COCCCNC(=O)/C(C#N)=C1\N=C(NC(=O)c2cccs2)c2ccccc21`?
Cardio protect: 58*; NTR1 ag: 0; SUMO HTRF inh: 7

What do the screens show for `Cc1c(CCC(=O)NCCC(=O)O)c(=O)oc2c(C)c3oc4c(c3cc12)CCCC4`?
Cardio protect: -4; NTR1 ag: 3; ALR inh: 98*; SUMO HTRF inh: 30

Results for CC1CCN(C(=O)Cn2cc([N+](=O)[O-])ccc2=O)c2ccccc2S1 (stereo not given) ?
Cardio protect: -2; NTR1 ag: 4; ALR inh: 2

What do the screens show for `COc1ccccc1NC(=O)c1cc2c(CO)cnc(C)c2oc1=Nc1ccc(OC)c(OC)c1`?
Cardio protect: 21; NTR1 ag: 14; ALR inh: 4; SUMO HTRF inh: 4

Results for Cc1cc(Cl)ccc1OCc1nc(-c2ccc(O)cc2)n[nH]1 ?
Cardio protect: -1; NTR1 ag: 0; ALR inh: 98*; SUMO HTRF inh: -3

What do the screens show for `COc1ccc(OC)c(NC(=S)NCCN2CCOCC2)c1`?
Cardio protect: 0; NTR1 ag: 0; ALR inh: -8; SUMO HTRF inh: 1

Results for O=C(Nc1ccc(SC(F)F)cc1)C1=COCCO1 ?
Cardio protect: -9; NTR1 ag: 2; ALR inh: 99*; SUMO HTRF inh: -1

How did COc1cc2cc(-c3ccc(OC)c(OC)c3C)nc(N)c2cc1OC do in these assays?
Cardio protect: -6; NTR1 ag: 5; ALR inh: 14

What do the screens show for `COc1cc2oc(-c3ccc(O)cc3)cc(=O)c2c(O)c1OC`?
Cardio protect: 9; NTR1 ag: 0; ALR inh: 98*; SUMO HTRF inh: -3

What do the screens show for `N#Cc1sc2nccc(Nc3ccccc3)c2c1N`?
Cardio protect: -11; NTR1 ag: 2; ALR inh: 3

What do the screens show for `COc1cc(C(=O)Nc2cc3c(cc2N2CCCCC2)n(C)c(=O)n3C)cc(OC)c1OC`?
Cardio protect: 53*; NTR1 ag: 2; SUMO HTRF inh: -17

Results for CCOc1ccc(-c2c(C(=O)N/N=C/c3c[nH]c4ccccc34)nnn2-c2nonc2N)cc1 ?
Cardio protect: 54*; NTR1 ag: 6; ALR inh: 6; SUMO HTRF inh: -2

What do the screens show for `N#CC1(NC(=O)COC(=O)CN2C(=O)c3ccccc3C2=O)CCCCC1`?
Cardio protect: 4; NTR1 ag: 0; ALR inh: -9

Results for Nc1nc(SCc2ccc(Cl)cc2Cl)ns1 ?
Cardio protect: -11; NTR1 ag: -3; ALR inh: 99*; SUMO HTRF inh: -80

Results for Nc1ccc(-c2nc3ccc(N)cc3o2)cc1 ?
Cardio protect: -10; NTR1 ag: 5; ALR inh: 100*; SUMO HTRF inh: inconclusive

What do the screens show for `COc1ccc(NC(=O)CSc2nc(O)cc(=O)n2-c2ccccc2OC)cc1`?
Cardio protect: 4; NTR1 ag: -1; ALR inh: 98*; SUMO HTRF inh: 27
